Results filed as inconclusive are left out. Calls of active or inactive are those of the source. Unless noted, calls follow the shape of the dose curve; as a rule, active = well fitted curve in the direction sought with a large enough effect; inconclusive = small, poorly fitted or top-dose-only effect, or another doubt; inactive = no such curve, though single readings can be large; an effect the other way counts as inactive or inconclusive.

Consider 19 molecules from PubChem BioAssay (NCATS).

Test [1] is described as follows: MultiTox-Fluor Cytotoxicity Assay - LYMP1-002 - Live Cells (AID 955).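 Also: cells exposed to compound for 16 hours.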 The gist of the method:
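Read-out is live-cell protease activity (cell-permeant GF-AFC substrate, fluorescence Ex/Em=405/510), where a decrease indicates acute toxicity. Human lymphoblastoid cells were treated 16 hours at 37 C in a concentration series, and AC50 values came from standard Hill modelling.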

A short description of test [2]: MultiTox-Fluor Cytotoxicity Assay - LYMP1-002 - Dead Cells (AID 960). Also: nearly all actives have a fitted effect of over 60% in size. Also: potency is read from the fitted curve at half-maximal effect. In short, it runs like this:
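LYMP1-002 cells 2500/well; 5 hr 37 C pre-incubation; compound 16 hr 37 C; MultiTox-Fluor reagent 60 min RT; dead-cell fluor Ex/Em 485/520. Norm. to DMSO (0%) vs 15 uM tetraoctylammonium bromide (100%); Hill AC50.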

The nature of test [3]: MultiTox-Fluor Cytotoxicity Assay - LYMP1-003 - Dead Cells (AID 961). Also: nearly all actives have a fitted effect of over 70% in size. Also: potency is read from the fitted curve at half-maximal effect. In short, it runs like this:
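Dead-cell protease release, detected as bis-AAF-R110 fluorescence at 485/520 nm, was measured in LYMP1-003 cells after 16 h compound treatment at 37 C. AC50 values came from Hill-modeled qHTS curves normalized to DMSO (0%) and 15 uM tetraoctylammonium bromide (100%).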

Test [4] can be described thus: MultiTox-Fluor Cytotoxicity Assay - LYMP1-003 - Live Cells (AID 962).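 Also: cells exposed to compound for 16 hours at 37 °C; cytotoxic hits lower the live-cell protease signal.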 The gist of the method:
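qHTS, 1536-well; 2500 cells/well LYMP1-003; 5 hr 37 C settle; cpd 16 hr 37 C; MultiTox-Fluor reagent 60 min RT; live-cell protease fluor. 405/510; Hill-fit AC50; tetraoctylammonium bromide pos. ctrl.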

A short description of test [5]: Cell Viability - LYMP1-003 - Assay at 24 hr (AID 963). In short, it runs like this: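 Cells seeded at 2500/well, 5 hr at 37 C; compounds added; 24 hr at 37 C; CellTiter-Glo added, 30 min room temperature; luminescence read. Decrease in ATP taken as cytotoxicity, AC50 from Hill modelling.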
A short description of test [6]: Cell Viability - LYMP1-003 - Assay at 40 hr (AID 964). Also: nearly all actives have a fitted effect of over 60% in size. Also: potency is read from the fitted curve at half-maximal effect. The gist of the method:
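Cells were seeded at 2500 per well and incubated 5 hr at 37 C. Compounds were added across a concentration series and left 40 hr at 37 C. CellTiter-Glo was added for 30 min at room temperature before luminescence reading.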

The nature of test [7]: Cell Viability - LYMP2-003 (AID 965).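 Also: cells exposed to compounds for 24 h before reading; nearly all actives have a fitted effect of over 50% in size.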 Also: potency is read from the fitted curve at half-maximal effect. In short, it runs like this:
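CellTiter-Glo luminescence quantified ATP loss after 24 h compound treatment of LYMP2-003 lymphoblastoid cells at 37 C. Titration series were fitted with the standard Hill equation to give AC50.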

A short description of test [8]: Cell Viability - LYMP2-009 (AID 968). Also: nearly all actives have a fitted effect of over 55% in size. Also: potency is read from the fitted curve at half-maximal effect.
Test [9] is described as follows: Cell Viability - LYMP2-011 (AID 969).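 Also: cells exposed to compound for 24 hours; nearly all actives have a fitted effect of over 60% in size.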 Also: potency is read from the fitted curve at half-maximal effect. The gist of the method: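 2500 cells/well, 5 hr 37 C; compound added, 24 hr 37 C; CellTiter-Glo 30 min RT; luminescence. qHTS concentration-response, Hill-equation AC50. Tetraoctylammonium bromide positive control.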
Test [10] addresses Pyruvate kinase PKM (Homo sapiens) (UniProt P14618). The experiment in a line: qHTS Assay for Activators of Human Muscle Pyruvate Kinase (AID 954; active = well fitted curve in the direction sought with a large enough effect, not every such curve was filed as active). In short, it runs like this:
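Human PKM2 activity is measured as ATP generation, detected by luciferase-coupled luminescence. The enzyme (0.1 nM) acts on 0.5 mM PEP and 0.1 mM ADP for 1 h at ambient temperature; data are normalized to uninhibited and full-inhibition wells.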

Chain of Pyruvate kinase PKM (Homo sapiens) (P14618 whole entry, looked up): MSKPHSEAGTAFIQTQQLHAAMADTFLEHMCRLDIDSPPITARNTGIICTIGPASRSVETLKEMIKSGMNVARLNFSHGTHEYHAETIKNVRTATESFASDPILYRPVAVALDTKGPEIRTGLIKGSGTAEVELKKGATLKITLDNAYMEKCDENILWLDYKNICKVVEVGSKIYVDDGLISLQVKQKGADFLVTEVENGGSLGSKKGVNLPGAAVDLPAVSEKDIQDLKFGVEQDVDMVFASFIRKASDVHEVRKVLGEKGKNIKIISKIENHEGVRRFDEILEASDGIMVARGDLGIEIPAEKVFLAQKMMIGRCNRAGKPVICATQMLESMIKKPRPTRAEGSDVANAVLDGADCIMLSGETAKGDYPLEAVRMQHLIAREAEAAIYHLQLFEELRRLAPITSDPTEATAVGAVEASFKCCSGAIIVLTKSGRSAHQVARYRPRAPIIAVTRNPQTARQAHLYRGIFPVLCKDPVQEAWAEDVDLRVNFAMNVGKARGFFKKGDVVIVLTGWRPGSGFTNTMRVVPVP

Turning to `O=C(O)CCC(=O)C(=O)O`, the molecule was classed as inactive in [1], in [4] and in test [5]. Moreover, the Potency entry in test [2], in [3], in test [6], in test [7], in test [8] and in [9] was “inactive” each time.
For `Nc1ccn([C@H]2CS[C@@H](CO)O2)c(=O)n1`, the call in [1], in test [4] and in [5] was inactive. The Potency entry in test [2], in [3], in [6], in test [7], in test [8] and in [9] was “inactive” each time.
For `IC(I)I`, the molecule was classed as inactive in [1], in test [4] and in test [5]. Besides, the Potency result in [2], in [3], in test [6], in test [7], in test [8] and in test [9] was “inactive” in each case.
On to `CCCCCCCC(=O)O`, for which the call in [1], in [4] and in test [5] was inactive. For the same molecule, the Potency entry in test [2], in test [3], in test [6], in test [7], in test [8] and in [9] was “inactive” in each case.
`CCCCCCCC/C=C\CCCCCCCC(=O)O`: the call in [1], in test [4] and in test [5] was inactive. In addition, the Potency entry in [2], in test [3], in test [6], in test [7], in test [8] and in test [9] was “inactive” in each case.
Regarding `CC(C)(C)NC(=O)[C@@H]1C[C@@H]2CCCC[C@@H]2CN1C[C@@H](O)[C@H](Cc1ccccc1)NC(=O)[C@H](CC(N)=O)NC(=O)c1ccc2ccccc2n1`, the Potency in test [2] was 31.6 µM (active); in test [3], 50.1 µM (active); in test [6] it was 50.1 µM (active).
Consider `CN=C(NC#N)Nc1ccc(C2=NNC(=O)C[C@@H]2C)cc1`, for which, in test [10], the outcome was inactive.
For the molecule `Cc1ccccc1`, the molecule was classed as inactive in [1], in test [4] and in test [5]. Besides, the Potency result in test [2], in test [3], in test [6], in test [7], in [8] and in test [9] was “inactive” throughout.
For `CCOc1ccc2c(c1)C(C)=CC(C)(C)N2`, the result in test [1], in [4] and in test [5] was inactive. The Potency result in test [2], in test [7], in test [8] and in test [9] was “inactive” in each case.
For `CC(O)CO` (stereo not drawn), the outcome in test [1], in test [4] and in [5] was inactive. Further, the Potency result in test [2], in test [3], in [6], in test [7], in [8] and in test [9] was “inactive” throughout.
On to `CC(C)=O`, for which the result in test [1], in [4] and in test [5] was inactive. Also, the Potency entry in [2], in test [3], in [6], in [7], in [8] and in test [9] was “inactive” each time.
With `O=CCCCC=O`, the call in test [1], in test [4] and in test [5] was inactive. The Potency was 50.1 µM (active) in test [3], 39.8 µM (active) in [7], 25.1 µM (active) in test [8] and 20 µM (active) in [9]. Also, the Potency result in test [6] was “inactive”.
`CC[N+](C)(C)Cc1ccccc1Br`: the molecule was classed as inactive in [10].
Consider `CCOC(C)=O`, for which the result in test [1], in [4] and in test [5] was inactive. For the same molecule, the Potency result in test [2], in test [3], in [6], in [7], in [8] and in test [9] was “inactive” in each case.
For `COc1ccc(CCNC[C@H](O)c2ccc(O)cc2)cc1OC`, the molecule was classed as inactive in [10].
Turning to `CC1=C(/C=C/C(C)=C/C=C/C(C)=C/CO)C(C)(C)CCC1`, the molecule was classed as inactive in [1], in test [4] and in test [5]. Further, the Potency in [7] was 50.1 µM (active).
Regarding `CCCCC/C=C\C/C=C\CCCCCCCC(=O)O`, the call in [1], in test [4] and in [5] was inactive. The Potency result in test [2], in [3], in [6], in [7], in test [8] and in [9] was “inactive” in each case.
Take `CC1=C2[C@@H]([C@H](C)CC[C@H]2/C=C(\C)C(=O)O)[C@H](O)C1`: the call in [1], in test [4] and in test [5] was inactive. The Potency entry in [2], in [3], in [6], in test [7], in test [8] and in [9] was “inactive” throughout.
For `O=S(=O)(O)O`, the molecule was called inactive in [1], in [4] and in test [5]. The Potency entry in test [2], in test [3], in test [6], in test [7], in test [8] and in test [9] was “inactive” throughout.
